B1: unnamed (peptide)
chain: FSRRQSMDIPSKNRN
B2: unnamed (peptide)
chain: YVRRRPRVRLEPLLS

biological target: AgAbp1; assay: SPOT peptide array binding signal intensity (averaged, normalized) (arbitrary units (background-subtracted, floor 0; scale differs between SH3 domains)); higher = stronger binding of the SH3 domain to the peptide
Summary of the method: (§1)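 GST-fused SH3 domains from four yeast species were expressed in E. coli BL21(DE3), purified on glutathione Sepharose and incubated at 10 μg/ml overnight at 4°C in TBS-based blocking buffer on cellulose membranes carrying synthetic 15-mer peptides, with cysteines replaced by serines. Bound protein was detected with anti-GST antibody, an HRP anti-mouse secondary and luminol, then imaged and quantified with Genespotter. Binding signal is the normalized, background-subtracted spot intensity averaged over replicates, in arbitrary units that differ between domains.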

Binder | SPOT peptide array binding signal intensity
B1 | 114

biological target: AgBbc1; assay: as above
Summary of the method: as §1

Binder | SPOT peptide array binding signal intensity
B1 | 69.8

biological target: AgBem1-D1; assay: as above
Summary of the method: as §1

Binder | SPOT peptide array binding signal intensity
B1 | 557

biological target: AgBzz1-D1; assay: as above
Summary of the method: as §1

Binder | SPOT peptide array binding signal intensity
B1 | 33

biological target: AgBzz1-D2; assay: as above
Summary of the method: as §1

Binder | SPOT peptide array binding signal intensity
B1 | 78.5

biological target: AgCyk3; assay: as above
Summary of the method: as §1

Binder | SPOT peptide array binding signal intensity
B1 | 3

biological target: AgFus1; assay: as above
Summary of the method: as §1

Binder | SPOT peptide array binding signal intensity
B1 | 248

biological target: AgHof1; assay: as above
Summary of the method: as §1

Binder | SPOT peptide array binding signal intensity
B1 | 67.5

biological target: AgHse1; assay: as above
Summary of the method: as §1

Binder | SPOT peptide array binding signal intensity
B1 | 550

biological target: AgLsb1; assay: as above
Summary of the method: as §1

Binder | SPOT peptide array binding signal intensity
B1 | 15

biological target: AgLsb4; assay: as above
Summary of the method: as §1

Binder | SPOT peptide array binding signal intensity
B1 | 24

biological target: AgMyo5; assay: as above
Summary of the method: as §1

Binder | SPOT peptide array binding signal intensity
B1 | 16

biological target: AgNbp2; assay: as above
Summary of the method: as §1

Binder | SPOT peptide array binding signal intensity
B1 | 660

biological target: AgRvs167; assay: as above
Summary of the method: as §1

Binder | SPOT peptide array binding signal intensity
B1 | 4.17

biological target: AgSho1; assay: as above
Summary of the method: as §1

Binder | SPOT peptide array binding signal intensity
B1 | 115

biological target: AgSla1-D1-D2; assay: as above
Summary of the method: as §1

Binder | SPOT peptide array binding signal intensity
B1 | 54

biological target: AgSla1-D3; assay: as above
Summary of the method: as §1

Binder | SPOT peptide array binding signal intensity
B1 | 11

biological target: CaAbp1-D1; assay: as above
Summary of the method: as §1

Binder | SPOT peptide array binding signal intensity
B1 | 266

biological target: CaAbp1-D2; assay: as above
Summary of the method: as §1

Binder | SPOT peptide array binding signal intensity
B1 | 313

biological target: CaBbc1; assay: as above
Summary of the method: as §1

Binder | SPOT peptide array binding signal intensity
B1 | 384

biological target: CaBem1-D1; assay: as above
Summary of the method: as §1

Binder | SPOT peptide array binding signal intensity
B1 | 686

biological target: CaBzz1-D1; assay: as above
Summary of the method: as §1

Binder | SPOT peptide array binding signal intensity
B1 | 475

biological target: CaBzz1-D2; assay: as above
Summary of the method: as §1

Binder | SPOT peptide array binding signal intensity
B1 | 308

biological target: CaCyk3; assay: as above
Summary of the method: as §1

Binder | SPOT peptide array binding signal intensity
B1 | 25

biological target: CaFus1; assay: as above
Summary of the method: as §1

Binder | SPOT peptide array binding signal intensity
B1 | 602

biological target: CaHof1; assay: as above
Summary of the method: as §1

Binder | SPOT peptide array binding signal intensity
B1 | 0.5

biological target: CaHse1; assay: as above
Summary of the method: as §1

Binder | SPOT peptide array binding signal intensity
B1 | 225

biological target: CaLsb1; assay: as above
Summary of the method: as §1

Binder | SPOT peptide array binding signal intensity
B1 | 4

biological target: CaLsb4; assay: as above
Summary of the method: as §1

Binder | SPOT peptide array binding signal intensity
B1 | 412

biological target: CaMyo5; assay: as above
Summary of the method: as §1

Binder | SPOT peptide array binding signal intensity
B1 | 47.8

biological target: CaNbp2; assay: as above
Summary of the method: as §1

Binder | SPOT peptide array binding signal intensity
B1 | 1460
B2 | 887

biological target: CaRvs167; assay: as above
Summary of the method: as §1

Binder | SPOT peptide array binding signal intensity
B1 | 96.7
B2 | 23.8

biological target: CaRvs167-3; assay: as above
Summary of the method: as §1

Binder | SPOT peptide array binding signal intensity
B1 | 1.75
B2 | 82.6

biological target: CaSho1; assay: as above
Summary of the method: as §1

Binder | SPOT peptide array binding signal intensity
B1 | 691
B2 | 898

biological target: CaSla1-D1-D2; assay: as above
Summary of the method: as §1

Binder | SPOT peptide array binding signal intensity
B1 | 982
B2 | 114

biological target: CaSla1-D3; assay: as above
Summary of the method: as §1

Binder | SPOT peptide array binding signal intensity
B1 | 552
B2 | 5.25

biological target: ScAbp1; assay: as above
Summary of the method: as §1

Binder | SPOT peptide array binding signal intensity
B1 | 74
B2 | 128

biological target: ScBbc1; assay: as above
Summary of the method: as §1

Binder | SPOT peptide array binding signal intensity
B1 | 34
B2 | 24.8

biological target: ScBem1-D1; assay: as above
Summary of the method: as §1

Binder | SPOT peptide array binding signal intensity
B1 | 88.5
B2 | 46.5

biological target: ScBzz1-D1; assay: as above
Summary of the method: as §1

Binder | SPOT peptide array binding signal intensity
B1 | 48
B2 | 58.5

biological target: ScBzz1-D2; assay: as above
Summary of the method: as §1

Binder | SPOT peptide array binding signal intensity
B1 | 102
B2 | 117

biological target: ScCyk3; assay: as above
Summary of the method: as §1

Binder | SPOT peptide array binding signal intensity
B1 | 8.5
B2 | 79.5

biological target: ScFus1; assay: as above
Summary of the method: as §1

Binder | SPOT peptide array binding signal intensity
B1 | 405
B2 | 706

biological target: ScHof1; assay: as above
Summary of the method: as §1

Binder | SPOT peptide array binding signal intensity
B1 | 2
B2 | 0.5

biological target: ScHse1; assay: as above
Summary of the method: as §1

Binder | SPOT peptide array binding signal intensity
B1 | 566
B2 | 2260

biological target: ScLsb1; assay: as above
Summary of the method: as §1

Binder | SPOT peptide array binding signal intensity
B1 | 56.8
B2 | 22.5

biological target: ScLsb2; assay: as above
Summary of the method: as §1

Binder | SPOT peptide array binding signal intensity
B1 | 1
B2 | 8

biological target: ScLsb3; assay: as above
Summary of the method: as §1

Binder | SPOT peptide array binding signal intensity
B1 | 350
B2 | 558

biological target: ScLsb4; assay: as above
Summary of the method: as §1

Binder | SPOT peptide array binding signal intensity
B1 | 126
B2 | 29.5

biological target: ScMyo3; assay: as above
Summary of the method: as §1

Binder | SPOT peptide array binding signal intensity
B1 | 41.5
B2 | 6.25

biological target: ScMyo5; assay: as above
Summary of the method: as §1

Binder | SPOT peptide array binding signal intensity
B1 | 13
B2 | 3

biological target: ScNbp2; assay: as above
Summary of the method: as §1

Binder | SPOT peptide array binding signal intensity
B1 | 846
B2 | 548

biological target: ScPex13; assay: as above
Summary of the method: as §1

Binder | SPOT peptide array binding signal intensity
B1 | 586
B2 | 18.2

biological target: ScRvs167; assay: as above
Summary of the method: as §1

Binder | SPOT peptide array binding signal intensity
B1 | 70.5
B2 | 30.8

biological target: ScSho1; assay: as above
Summary of the method: as §1

Binder | SPOT peptide array binding signal intensity
B1 | 458
B2 | 1070

biological target: ScSla1-D1-D2; assay: as above
Summary of the method: as §1

Binder | SPOT peptide array binding signal intensity
B1 | 1260
B2 | 309

biological target: ScSla1-D3; assay: as above
Summary of the method: as §1

Binder | SPOT peptide array binding signal intensity
B1 | 851
B2 | 29.9

biological target: SpAbp1-D1; assay: as above
Summary of the method: as §1

Binder | SPOT peptide array binding signal intensity
B1 | 118
B2 | 252

biological target: SpBbc1; assay: as above
Summary of the method: as §1

Binder | SPOT peptide array binding signal intensity
B1 | 17
B2 | 23.2

biological target: SpBzz1-D1; assay: as above
Summary of the method: as §1

Binder | SPOT peptide array binding signal intensity
B1 | 573
B2 | 125

biological target: SpBzz1-D2; assay: as above
Summary of the method: as §1

Binder | SPOT peptide array binding signal intensity
B1 | 16.8
B2 | 4.62

biological target: SpCyk3; assay: as above
Summary of the method: as §1

Binder | SPOT peptide array binding signal intensity
B1 | 4
B2 | 2

biological target: SpHof1; assay: as above
Summary of the method: as §1

Binder | SPOT peptide array binding signal intensity
B1 | 43.8
B2 | 97.6

biological target: SpHof1-2; assay: as above
Summary of the method: as §1

Binder | SPOT peptide array binding signal intensity
B1 | 98
B2 | 29.5

biological target: SpHof1-3; assay: as above
Summary of the method: as §1

Binder | SPOT peptide array binding signal intensity
B1 | 193
B2 | 256

biological target: SpHse1; assay: as above
Summary of the method: as §1

Binder | SPOT peptide array binding signal intensity
B1 | 784
B2 | 834

biological target: SpLsb1; assay: as above
Summary of the method: as §1

Binder | SPOT peptide array binding signal intensity
B1 | 15
B2 | 7.88

biological target: SpLsb4; assay: as above
Summary of the method: as §1

Binder | SPOT peptide array binding signal intensity
B1 | 290
B2 | 254

biological target: SpMyo1; assay: as above
Summary of the method: as §1

Binder | SPOT peptide array binding signal intensity
B1 | 32.5
B2 | 5.25

biological target: SpNbp2; assay: as above
Summary of the method: as §1

Binder | SPOT peptide array binding signal intensity
B1 | 400
B2 | 673

biological target: SpPex13; assay: as above
Summary of the method: as §1

Binder | SPOT peptide array binding signal intensity
B1 | 157
B2 | 61.8

biological target: SpRvs167; assay: as above
Summary of the method: as §1

Binder | SPOT peptide array binding signal intensity
B1 | 34.5
B2 | 23

biological target: SpSla1-D1-D2; assay: as above
Summary of the method: as §1

Binder | SPOT peptide array binding signal intensity
B1 | 30.5
B2 | 9

biological target: SpSla1-D3; assay: as above
Summary of the method: as §1

Binder | SPOT peptide array binding signal intensity
B1 | 279
B2 | 87

From the supplement of paper PMC4466140
